PubChem BioAssay (NCATS)
Records with an inconclusive call do not appear. The source holds several records for some structures; these can differ, active in one and inactive in another. Active and inactive are the calls of the source. Calls come from the whole dose curve; as a rule, active = well fitted inhibition curve with a large enough effect; inconclusive = small, poorly fitted or top-dose-only effect; inactive = flat fitted curve, though single readings scatter.
Potency is the fitted concentration of half-maximal effect.

Assay: qHTS for Inhibitors of Plasmodium falciparum (7G8) proliferation (AID 504316); note: nearly all actives have a fitted effect of over 65% in size;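 for activity change, negative = inhibition: 0% = DMSO vehicle and -100% = 0.29 µM artemisinin full kill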
Settings: P. falciparum 7G8 in erythrocytes, SYBR Green DNA, 72 h; series mostly up to 6.7 µM; activity change, negative = inhibition: at the top concentration
From the text: Plasmodium falciparum is a virulent malarial parasite that kills 1-2 million people worldwide each year. Malaria not only inflicts tremendous suffering and morbidity on the human population, but has dramatically influenced the course of civilization with profound sociological and economic implications (Shah, S. 2010). Transmitted by mosquitoes, the sporozoite form of the parasite enters the blood stream to infect hepatocytes, where they become merozoites that infect red blood cells (erythrocytes). Within erythrocytes, merozoites begin a […] cycle of growth and division, after which the parasite is released to infect new red blood cells. Gametocytes, which form within erythrocytes as well, circulate in the bloodstream and are ingested by the mosquito, thereby completing the life cycle (see CDC website). To profile malarial lines for differential chemical responses and to identify inhibitors of malarial growth, an assay that measures P. falciparum growth and replication within erythrocytes was employed. This assay uses a DNA binding fluorescent dye (SYBR Green) to detect parasite DNA following cell lysis. Because mature erythrocytes lack DNA, only Plasmodium-derived DNA is detected. The P. falciparum line cp250, derived from a malarial isolate from Cambodia, (Mu, J., et al. 2010) was added to the panel of lines, Dd2, HB3, 7G8 and GB4 in this study. Laboratory of Assay Development and Screening Technology [ADST] and NIH Chemical Genomics Center [NCGC] Boston University, Chemistry Department, Center for Chemical Methodology and Library Development [CMLD-BU] NIH National Institute of Allergy and Infectious Diseases [NIAID]
ADST Assay Protocol Summary: The 1536-well SYBR Green viability assay was based on the method of Bennett et al (2004) and described previously in 1536-well format (Yuan J., et al. 2009). For screening 3 ul culture medium was dispensed into 1536 well black clear bottom plates (Aurora Biotechnologies) using a Multidrop Combi (Thermo Fisher Scientific Inc.), 23 nL compounds in DMSO were added by a pin transfer (Cleveland, P.H. and Koutz, P.J, 2005) using a pin tool-based delivery system (Kalypsys), and 5 ul of erythrocytes infected with P. falciparum one of five lines (cp250, Dd2, HB3, 7G8 or GB4, 0.3% parasitemia, 2.5% hematocrit final concentration) were added. The plates were incubated at 37C in a humidified incubator in 5% CO2 for 72 h, and 2 ul lysis buffer (20 mM Tris HCl, 10 mM EDTA, 0.16% saponin, 1.6% triton X, 10X SYBR Green I (supplied as 10,000X final concentration by Invitrogen) was added to each well. The plates were mixed for 25 sec with gentle shaking and incubated overnight at room temperature in the dark. The following morning, fluorescence intensity at 485(14) nm excitation and 535(25) nm emission wavelengths was measured on an EnVision (Perkin Elmer) plate reader. Plate reads were normalized relative to the control inhibitor (0.29 uM artemisinin) and vehicle (DMSO) wells present on each plate and then corrected by an algorithm using vehicle-only control plates at the beginning and end of the compound plate stack. References Shah, S. (2010). The Fever: how malaria has ruled humankind for 500,000 years. New York, Sarah Crichton Books. CDC web site, http://www.cdc.gov/malaria/about/biology/index.html Mu, J., Myers, R.A., Jiang, H., Liu, S., Ricklefs, S., Waisberg, M., Chotivanich, K., Wilairatana, P., Krudsood, S., White, N.J., et Plasmodium falciparum genome-wide scans for positive selection, recombination hot spots and resistance to antimalarial drugs Nature Genetics 2010, 42, pp 268-271 Bennett TN, Paguio, M., Gligorijevic, B., Seudieu, C., Kosar, A. D., Davidson, E., and Roepe, P. D. Novel, rapid, and inexpensive cell-based quantification of antimalarial drug efficacy Antimicrobial Agents Chemother. 2004, 48(5): pp 1807-10 Yuan J, Johnson RL, Huang RL, Wichterman J, Jiang HY, Hayton K, Fidock DA, Wellems TE, Inglese J, Austin CP, Su XZ. […]
In the case of COC[C@@H](O)[C@H]1OCc2ccccc2[C@H]1C=Cc1ccccc1, the “activity change, negative = inhibition” value is reported as -3.49% (inactive). With CC(CCC(=O)OC[C@H]1O[C@H](C#Cc2ccccc2)C=C[C@H]1Oc1ccc(C)cc1)=NOC[C@@H](O)COCc1ccco1 the “activity change, negative = inhibition” value was -16.5% (inactive). With CCOC(=O)C(C)=NNC(C)=O the “activity change, negative = inhibition” value was 8.46% (inactive). In the case of CCN1C(=NCCc2cccnc2)N[C@H](CCc2ccccc2)[C@H](C(=O)OC)[C@H]1C, the “activity change, negative = inhibition” value is reported as -3.23% (inactive). In the case of Cc1cc2c(nc1C)CCCN2CC(O)CN1CCN(C)CC1 (stereo not given), the “activity change, negative = inhibition” value is reported as 4.91% (inactive). With COc1ccc(-c2nc(-c3ccccc3)c(NC(C)(C)C)o2)cc1 the Potency was 1.51 µM (active) and inactive. With C=CCOC(=O)NC(CC(=Nc1ccc(OC)cc1)C(=O)OC)c1ccccc1 (stereo not given) the “activity change, negative = inhibition” value was -4.15% (inactive). In the case of CC#CCN1C(=O)NC(c2ccccc2)C(C#N)=C1C (stereo not given), the “activity change, negative = inhibition” value is reported as 6.48% (inactive). For CC=CC1=CC2=CC(=O)C(C)(OC(=O)c3c(C)cc(O)cc3O)C(=O)C2=CO1 (stereo not given), the “activity change, negative = inhibition” value was -0.428% (inactive). In the case of CCCNC(=O)CC1OC(C2CCCCC2)Cc2ccccc21 (stereo not given), the “activity change, negative = inhibition” value is reported as 10.5% (inactive). In the case of O=C1CCCC2=C1[C@H]1O[C@](CCCCN3C(=O)c4ccccc4C3=O)(Cc3c1ccc1ccccc31)O2, the Potency is reported as 1.69 µM (active). For C#CCN1C(=O)C2(CC(C)=C[C@@H](C)O2)c2c(Br)cccc21 (stereo not given in full), the “activity change, negative = inhibition” value was -5.18% (inactive). In the case of Cc1cc2c(nc1C)CCCCN2C[C@H](C)ON=C[C@@H](C)[C@H](OCc1ccccc1)C(C)C, the “activity change, negative = inhibition” value is reported as -9.79% (inactive). In the case of COc1ccc(-c2nc(-c3ccccc3)oc2Nc2ccccc2C)cc1, the Potency is reported as “inactive”. With COC(=O)N[C@H](CC(C)=O)c1cccs1 the “activity change, negative = inhibition” value was -1.81% (inactive). With CCOC(=O)[C@@]1([C@@H](NC(=O)OC)c2ccco2)CCCC1=O the “activity change, negative = inhibition” value was -0.985% (inactive). For CCCCC1=CC2=C(c3ccco3)C(=O)C(C)(OC(=O)c3ccc(OC)cc3)C(=O)C2=CN1CCCOC(C)C (stereo not given), the “activity change, negative = inhibition” value was 2.11% (inactive). For Cc1cc2c(c(=O)n1-c1ccccc1)[C@H]1O[C@](c3ccsc3)(Cc3ccccc31)O2, the Potency was 1.51 µM (active). With CCCCCCCc1cc2ccccc2c2c(C(=O)OC)cc(C(=O)OC)n12 the “activity change, negative = inhibition” value was 11.4% (inactive). In the case of COC(=O)c1ccc(CN2C(=O)[C@]3(O[C@H](C)CC4=CCCC43)c3c(Br)cccc32)cc1 (stereo not given in full), the “activity change, negative = inhibition” value is reported as -13.8% (inactive). In the case of CCCCc1nc2c(c3c1C[C@H](C)OC3)CN(C(=O)Cc1cccs1)CC2, the Potency is reported as “inactive”. In the case of CCN1C(=O)NC(CCc2ccccc2)C(C(C)=O)=C1C (stereo not given), the “activity change, negative = inhibition” value is reported as -9.79% (inactive). For COc1ccc(CN2C=C3C(=O)C(C)(OC(=O)C4CCCC4)C(=O)C=C3C=C2c2ccsc2)cc1 (stereo not given), the “activity change, negative = inhibition” value was -4.74% (inactive). For C[C@H]1Cc2c(-c3ccccc3)nc3c(c2CO1)CN(C(=O)NCc1ccco1)CC3, the Potency was “inactive”. In the case of COC(=O)C1=C[C@@]2(c3ccc(F)cc3[C@@H](OC)[C@@H]2C)[C@@H]2C=C[C@H]1C2, the “activity change, negative = inhibition” value is reported as -1.22% (inactive). For CCCCC1=CC2=C(c3ccco3)C(=O)C(C)(OC(=O)c3ccc(OC)cc3)C(=O)C2=CN1Cc1ccc2c(c1)OCO2 (stereo not given), the Potency was “inactive”. For COCCN1C(=NCCc2cccnc2)NC(c2ccccc2)C(C(=O)OC)=C1C (stereo not given), the “activity change, negative = inhibition” value was -3.48% (inactive). For COC(=O)N[C@H](CC(C)=O)c1ccc2c(c1)OCO2, the “activity change, negative = inhibition” value was 4.29% (inactive). For C=CC[C@@H]1C=C[C@H](ON=C[C@@H](N[S+](=O)([O-])c2ccc(C)cc2)[C@H](C)C=CCC(=O)OC)[C@H](CO)O1, the “activity change, negative = inhibition” value was -14.5% (inactive). With COC(=O)C1=C(C)N(Cc2ccccc2)C(=NCc2cc(OC)c(OC)c(OC)c2)NC1CCc1ccccc1 (stereo not given) the Potency was 1.51 µM (active). With O=C(NN=C1C[C@@H](O)[C@H](O)[C@H]2[C@@H]3C(=O)N(C4CCCCC4)C(=O)[C@@H]3CC[C@@H]12)OCc1ccccc1 the “activity change, negative = inhibition” value was -2.39% (inactive). In the case of COc1cccc([C@H]2Oc3ccc(OC)cc3C(=NO[C@@H](C)c3cc(-c4c(C)cc(C)cc4C)no3)[C@H]2O)c1, the “activity change, negative = inhibition” value is reported as -10.4% (inactive). With COCCN1C(=O)NC(c2ccco2)C(C(=O)OC)=C1C (stereo not given) the “activity change, negative = inhibition” value was 0.625% (inactive). In the case of CCOC(=O)CN1C(=O)[C@@]2(CC(C)=C[C@@H](COCc3ccccc3)O2)c2ccccc21, the “activity change, negative = inhibition” value is reported as -14.8% (inactive). For CC(C)=CCN1C(=O)[C@@]2(CC(C)=C[C@@H](COCc3ccccc3)O2)c2ccccc21, the Potency was 1.9 µM (active). For C[C@@H]1CC[C@H]2C(=O)O[C@@H](Cc3ccccc3)CN2[C@@H]1c1ccc(Br)cc1, the “activity change, negative = inhibition” value was 0.506% (inactive). In the case of COC(=O)CCC(=O)OC1(C)C(=O)C=C2C=C(C3CC3)N(Cc3ccco3)C=C2C1=O (stereo not given), the Potency is reported as “inactive”. With CCOC(=O)CN1C(=O)NC(c2ccc(Br)cc2)C(C(=O)OC)=C1C (stereo not given) the “activity change, negative = inhibition” value was 3.65% (inactive). With N#Cc1ccc2c(c1)C[C@]1(CCCCN3C(=O)c4ccccc4C3=O)Oc3c(c(=O)oc4ccc(F)cc34)[C@@H]2O1 the Potency was 1.51 µM (active). For C#CCN1C(=O)[C@@]2(CC(C)=CC[C@@H](C)O2)c2ccccc21, the “activity change, negative = inhibition” value was 1.39% (inactive).
